Assay [1] concerns MCC-13. The experiment in a line: qHTS assay to identify novel small-molecules to repurpose for Merkel cell carcinoma treatment (AID 1296009). Further: nearly all actives have a fitted effect of over 60% in size. Further: potency means the concentration at half of the fitted maximal effect. The following applies: MCC and control cell lines, CellTiter-Glo viability, 72 h; series mostly up to 46 µM. Summed up:
(§1)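 Cell viability measured by CellTiter-Glo following 72 hr compound treatment at 37 degree celsius, with NPC and MIPE libraries tested in 8- and 11-point concentration series.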

Assay [2] has as its system MCC-26. The description is as above. As to conditions: MCC and control cell lines, CellTiter-Glo viability, 72 h; series mostly up to 46 µM. Summed up:
as §1

The subject of assay [3] is MKL-1. The assay is described as above. The following applies: MCC and control cell lines, CellTiter-Glo viability, 72 h; series mostly up to 46 µM. An outline of the steps:
as §1

In assay [4] the test system is MKL-2. The description is as above. As to conditions: MCC and control cell lines, CellTiter-Glo viability, 72 h; series mostly up to 46 µM. Summed up: as §1
Assay [5] concerns UISO. The description is as above. As to conditions: MCC and control cell lines, CellTiter-Glo viability, 72 h; series mostly up to 46 µM. Summed up: as §1
The subject of assay [6] is WaGa. Described as above. The following applies: MCC and control cell lines, CellTiter-Glo viability, 72 h; series mostly up to 46 µM. Summed up: as §1
For assay [7], the system named is C33A. The experiment in a line: Primary qHTS to identify gynecologic anti-cancer compounds using libraries of approved drugs and bioactive compounds (AID 1345084). Further: nearly all actives have a fitted effect of over 55% in size. The following applies: Gynecologic cancer cell panel viability, ATPlite luminescence, 48 h; series mostly up to 57.5 µM. An outline of the steps:
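Five-point cytotoxicity, 48 h drug exposure at 37 C, 5% CO2, on cells seeded 16 h beforehand. ATP content read by ATPlite luminescence.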

The subject of assay [8] is NIH3T3. The experiment in a line: qHTS assay to identify novel small-molecules to repurpose for Merkel cell carcinoma treatment (AID 1296009). Further: nearly all actives have a fitted effect of over 60% in size. Further: potency means the concentration at half of the fitted maximal effect. As to conditions: MCC and control cell lines, CellTiter-Glo viability, 72 h; at 44.8 µM (top of the series) unless noted. An outline of the steps: as §1

SMILES strings stand for the structures. Several values for one entry are separate records, joined by “and”; a condition that tells them apart may be missing. Equal values may be shown once. Results filed as inconclusive are left out. More than one record can exist for a structure, and the calls need not agree. Activity calls are given as the source filed them. The call rests on the fitted dose curve; in most records, active means well fitted curve in the direction sought with a large enough effect; inconclusive means small, poorly fitted or top-dose-only effect, or another doubt; inactive means no such curve, though single readings can be large; an effect the other way counts as inactive or inconclusive.

For the compound `NCC(O)c1ccc(O)cc1` (configuration not stated), the Potency result in assay [1], in assay [2], in assay [3], in assay [4], in assay [5] and in assay [6] was “inactive” in each case. For the same compound, the Potency result in assay [7] is “inactive”.
With `Clc1ccc(COC(Cn2ccnc2)c2ccc(Cl)cc2Cl)cc1` (configuration not stated), the Potency result in assay [1] and in assay [6] was “inactive” each time. Further, the Potency was 21.1 µM (active) and inactive in assay [2]; 23.7 µM (active) and inactive in assay [3]; 15 µM (active) in assay [5].
As to `COC1(CS(=O)c2ccccc2)CCN(CCc2c[nH]c3ccc(F)cc23)CC1` (configuration not stated), the Potency entry in assay [1], in assay [2], in assay [3], in assay [4], in assay [5] and in assay [6] was “inactive” in each case.
In the case of `C=CCN1CC[C@]23c4c5ccc(O)c4O[C@H]2C(=O)CC[C@@]3(O)[C@H]1C5`, the Potency result in assay [1], in assay [2], in assay [3], in assay [4], in assay [5] and in assay [6] was “inactive” in each case. Besides, the Potency result in assay [7] was “inactive”.
Take `CC(C)(C)CC(C)(C)c1ccc(O)cc1`: the Potency entry in assay [1], in assay [2], in assay [5] and in assay [7] was “inactive” each time. Also, the values for the Potency in assay [4] and in assay [6] were 24300 nM (active) and 34.4 µM (active), respectively. In addition, the compound was classed as inactive in assay [8].
Turning to `Cc1ccc(-c2nc3ccc(C)cn3c2CC(=O)N(C)C)cc1`, the Potency entry in assay [1], in assay [2], in assay [3], in assay [4], in assay [5] and in assay [6] was “inactive” in each case. The Potency entry in assay [7] is “inactive”.
With `C[C@@H]1[C@@H](CC(C[C@H]2O[C@@H]3O[C@]4(C)CC[C@@H]5[C@H](C)CC[C@@H]([C@H]2C)[C@@]35OO4)C[S+](=O)([O-])c2ccc(COC(=O)N(C)C)cc2)O[C@@H]2O[C@]3(C)CC[C@H]4[C@H](C)CC[C@@H]1[C@@]24OO3` (some centres not stated), in assay [2], the Potency entry was “inactive”. In addition, the Potency in assay [3] was 1.18 µM (active); in assay [4], 590 nM (active); in assay [5] it was 0.526 µM (active).
Regarding `N[C@@H](Cc1ccc(N(CCCl)CCCl)cc1)C(=O)O`, the Potency result in assay [2] and in assay [7] was “inactive” each time. In addition, the Potency in assay [3] is 2.66 µM (active) and 2.96 µM (active); in assay [4] it was 1.33 µM (active) and 469 nM (active); in assay [5], 13.3 µM (active) and 13.2 µM (active); in assay [6], 4.22 µM (active) and 5.26 µM (active).
As for `Cc1sc2c(c1C)C(c1ccc(Cl)cc1)=N[C@@H](CC(=O)OC(C)(C)C)c1nnc(C)n1-2`, the figures for the Potency in assay [3], in assay [4] and in assay [6] were 5.9 µM (active), 264 nM (active) and 2.35 µM (active), respectively.

The record behind these values is PubChem BioAssay (NCATS).
